The values below come from PubChem BioAssay (NCI).

About 83,000 compounds went through this panel and 20% of them were active in at least one assay; those are over-represented in the sample as a whole.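 96-well plates, one dose, 48 hours. Percent growth reported; active if below 10.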 Unmarked numbers belong to inactive results. Active and inactive are the calls of the source.

Some test systems named below: HCT-15 colon; HT29 colon; SNB-75 CNS; SNB-19 CNS; U251 CNS; PC-3 prostate; UACC-62 melanoma; LOX IMVI melanoma; SK-MEL-28 melanoma; SK-MEL-5 melanoma.
Experiment in all cases: NCI-60 one-dose screen, 48 h (100 = growth as untreated, 0 = no growth, -100 = all killed)
Holding throughout (settings): 10 µM unless noted

Turning to `Nc1ccc2c(c1)Cc1cc(NC(=O)C(F)(F)F)ccc1-2`, the growth in the test with HCT-15 colon was 96.4%; in the test with HT29 colon it was 90.8%; in the test on SNB-75 CNS it was 98.6%; in the test with SNB-19 CNS, 101%; with U251 CNS, 96.2%; in the test with PC-3 prostate, 99.5%. Besides, the growth with UACC-62 melanoma is 93.7%; in the test with LOX IMVI melanoma, 102%; with SK-MEL-28 melanoma, 102%.
Consider `CCOC(=O)c1nn(C2CCCCO2)c2ccc(NC(=O)CN3CCCC3)cc12` (stereo not given), for which the growth was 106% with HCT-15 colon; 111% with HT29 colon; 79% in the test with SNB-75 CNS; 95.8% with SNB-19 CNS; 94.8% in the test with U251 CNS; 107% in the test with PC-3 prostate. For the same compound, the growth was 98.5% with UACC-62 melanoma, 97.3% in the test with LOX IMVI melanoma and 105% with SK-MEL-28 melanoma.
`COCCCNc1nc(NC(=O)c2cc(Br)cc(C(F)(F)F)c2)cc(-c2cccnc2)n1`: the growth is 85.9% in the test on HCT-15 colon; 83.7% with HT29 colon; 115% with SNB-75 CNS; 95.9% with SNB-19 CNS; 85.9% with U251 CNS; 70.6% in the test with PC-3 prostate. Further, the growth in the test with SK-MEL-5 melanoma was 70.6%; in the test with UACC-62 melanoma, 90.5%; in the test on SK-MEL-28 melanoma, 98.6%.
For the compound `COc1cc2c(=O)[nH]c3cc([N+](=O)[O-])ccc3c2cc1[N+](=O)[O-]`, the growth in the test on HCT-15 colon was 46%; with HT29 colon, 30.6%; in the test on SNB-75 CNS it was 36.5%; in the test with SNB-19 CNS, 58.3%; in the test with U251 CNS, 37.8%; in the test on PC-3 prostate, 55.2%. Also, the growth with UACC-62 melanoma was 41.4%; in the test with LOX IMVI melanoma, 36.7%; in the test on SK-MEL-28 melanoma it was 78.5%.
Take `COc1ccc(/C=C/C(=C/c2c(O)[nH]c3cc(Br)ccc23)N=O)cc1`: the growth in the test on HCT-15 colon was 113%; with HT29 colon, 114%; in the test with SNB-75 CNS it was 113%; with SNB-19 CNS, 109%; with U251 CNS, 105%; in the test with PC-3 prostate it was 104%. The figures for the growth in the test with SK-MEL-5 melanoma, in the test on UACC-62 melanoma and in the test with SK-MEL-28 melanoma were 103%, 102% and 120%, respectively.
As for `CCN1c2ccccc2C(Cl)(c2ccc(N(C)C)cc2)c2ccccc21`, the growth is 73.6% with HCT-15 colon; 3.81% (active) with HT29 colon; 68.5% with SNB-75 CNS; 53.8% with SNB-19 CNS; 19.5% in the test on U251 CNS; 25.6% in the test with PC-3 prostate. For the same compound, the figures for the growth in the test on UACC-62 melanoma and with SK-MEL-28 melanoma were 51.6% and 86.2%, respectively.
As to `Cc1ccc2c(n1)C(=O)C(Cl)=C(Nc1ccc(N3CCN(C)CC3)cc1)C2=O`, the growth in the test with HCT-15 colon was 70.4%; in the test on HT29 colon it was 66.4%; in the test on SNB-75 CNS, -53.8% (active); in the test with SNB-19 CNS, 94.6%; in the test with U251 CNS it was 8.47% (active); in the test with PC-3 prostate, 68.7%. Besides, the growth is -49.4% (active) with UACC-62 melanoma, -95.4% (active) with LOX IMVI melanoma and 30.3% in the test on SK-MEL-28 melanoma.
Take `CN(C)c1cc(NN=C(c2ccc(O)cc2)c2ccc(O)cc2)c([N+](=O)[O-])cc1[N+](=O)[O-]`: the growth was 46.4% in the test with HCT-15 colon; 114% with HT29 colon; 98% with SNB-75 CNS; 67.7% in the test with SNB-19 CNS; 70.8% in the test with U251 CNS; 87.8% in the test with PC-3 prostate. The growth with UACC-62 melanoma was 71.7%; in the test with LOX IMVI melanoma, 43.7%; in the test with SK-MEL-28 melanoma, 81.5%.
For the compound `c1cc2ccc3cc2cc1CNCCN1CCNCc2ccc4ccc(cc4c2)CNCCN(CCNC3)CCNCc2ccc3ccc(cc3c2)CNCC1`, the growth in the test with HCT-15 colon was 94.5%; in the test with HT29 colon, 1.47% (active); in the test with SNB-75 CNS it was -12.6% (active); in the test on SNB-19 CNS, -7.68% (active); with U251 CNS, -4.66% (active); in the test with PC-3 prostate, -0.11% (active). Moreover, the growth was 30.1% in the test on UACC-62 melanoma, -7.72% (active) with LOX IMVI melanoma and 62.8% in the test with SK-MEL-28 melanoma.
Take `CCN(CC)CCCCCCNc1cccc2cc(Br)cnc12`: the growth is 84.7% with HCT-15 colon; 16.9% in the test with HT29 colon; 92.2% with SNB-75 CNS; 107% in the test with SNB-19 CNS; 81.2% with U251 CNS; 54.2% in the test with PC-3 prostate. Moreover, the growth was 113% with UACC-62 melanoma, 69.3% in the test with LOX IMVI melanoma and 108% in the test on SK-MEL-28 melanoma.
With `COc1cc(OC)cc(C(=O)Nc2cc(-c3cccnc3)nc(NCCCN3CCOCC3)n2)c1`, the growth was 90.6% with HCT-15 colon; 85.2% in the test with HT29 colon; 109% with SNB-75 CNS; 98.7% with SNB-19 CNS; 90.6% with U251 CNS; 85.4% in the test with PC-3 prostate. Further, the results for the growth in the test on UACC-62 melanoma, with LOX IMVI melanoma and in the test with SK-MEL-28 melanoma were 97.6%, 88.1% and 101%, respectively.
Consider `CCOC(=O)n1cc(C2=C(c3ccc(OC)c(OC)c3)COC2=O)c2ccccc21`, for which the growth with HCT-15 colon was 7.9% (active); with HT29 colon it was 1.19% (active); in the test with SNB-75 CNS, 13.9%; in the test with SNB-19 CNS it was 32.6%; in the test with U251 CNS, 23.6%; in the test on PC-3 prostate, 12%. In addition, the results for the growth with SK-MEL-5 melanoma, with UACC-62 melanoma and with SK-MEL-28 melanoma were -38.9% (active), 32.9% and 63.8%, respectively.
On to `CC(C)C1=NOC(=O)C1=Cc1cn(-c2ccccc2)nc1-c1cccc([N+](=O)[O-])c1`, for which the growth with HCT-15 colon is 60.4%; in the test with HT29 colon it was 70.5%; with SNB-75 CNS, 86.5%; with SNB-19 CNS, 74.2%; in the test with U251 CNS, 66.7%; in the test on PC-3 prostate, 73%. Moreover, the growth in the test on UACC-62 melanoma is 83.9%; in the test on LOX IMVI melanoma it was 0.102% (active); in the test with SK-MEL-28 melanoma it was 93.4%.
For the compound `CCN(CC)CCSC(=O)C(O)(c1ccccc1)C1CCCC1` (stereo not given), the growth with HCT-15 colon is 98.6%; in the test on HT29 colon, 114%; with SNB-75 CNS, 95.2%; in the test with SNB-19 CNS, 111%; with U251 CNS it was 108%; with PC-3 prostate, 96.9%. In addition, the growth is 86.9% in the test with UACC-62 melanoma, 90.3% in the test on LOX IMVI melanoma and 87% with SK-MEL-28 melanoma.
